Assay outcomes deposited in PubChem BioAssay by National Center for Advancing Translational Sciences (NCATS).
ELG1 DNA repair: blocks ELG1-dependent DNA repair in HEK293T cells; HEK293T ELG1-luciferase reporter, luminescence, 16 h; DNA damage induced by 5-fluorouridine; Potency, µM (top dose mostly 46.1 µM), most hits filed as inhibitors; actives 2.3% (n = 330,000); AID 504467; note: nearly all actives have a fitted effect of over 55% in size
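Overnight (16 hr) co-exposure of 2,000 cells/well to 5-fluorouridine and compound at 37 °C preceded detection. Luciferase was quantified via ONE-Glo luminescence; loss of signal denotes inhibition.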
KB-V1 cytotox: kills drug-selected multidrug resistant KB-V1 cells. KB-V1 MDR cells viability, CellTiter-Glo, 72 h. Potency, µM (doses to about 46.1 µM), usual class: cytotoxic. actives 3.4% (n = 400,000); note: nearly all actives have a fitted effect of over 60% in size
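Following 72 h at 37 degrees C with compound, KB-V1 cell viability was read by CellTiter-Glo luminescence, medium being phenol-red-free DMEM plus 10% FBS; concentration-response parameters came from normalized, curve-fitted qHTS data.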
SW480 rerep: inducers of DNA re-replication in SW480 colon cancer cells; AID 624297; actives 1.8% (n = 340,000); Potency, µM (highest dose often 46.1 µM), most hits filed as activators; SW480 DNA re-replication, Hoechst DNA content imaging, 48 h; note: nearly all actives have a fitted effect of over 55% in size
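SW480 cells exposed to compounds for 48 hr at 37 C, 5% CO2, then Hoechst-stained 40 min. Nuclear DNA content imaged by fluorescence scanning (405 nm excitation, 500-530 nm emission); re-replication scored as increased high-intensity nuclei.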
MCF10A rereplic: DNA re-replication induction in MCF 10a cells; AID 624296; MCF 10A DNA re-replication, Hoechst nuclear intensity, 48 h; actives 2.9% (n = 350,000); Potency, µM (titrated, usually from 46.1 µM), most hits filed as activators; note: nearly all actives have a fitted effect of over 50% in size
KB-3-1 tox: KB-3-1 parental cell cytotoxicity; actives 1.4% (n = 400,000); Potency, µM (titrated, usually from 46.1 µM), actives largely listed as cytotoxic; KB-3-1 viability, CellTiter-Glo ATP luminescence, 72 h; note: nearly all actives have a fitted effect of over 60% in size
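Cytotoxicity in the drug-sensitive parental line KB-3-1 was scored as loss of CellTiter-Glo luminescence following 72 h incubation with compound. Values come from curve fitting of normalized concentration-response data.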
Hits are given with their value; - = inactive; ? = inconclusive; . = not tested or not shown; ! = repeats disagree; [ ] = another dose, or the depositor's remark. Sampled rows, rich in hits. Any-hit rate of the full collection: about 8.2%. Calls come from the whole dose curve; as a rule, active = well fitted curve in the direction sought with a large enough effect; inconclusive = small, poorly fitted or top-dose-only effect, or another doubt; inactive = no such curve, though single readings can be large; an effect the other way counts as inactive or inconclusive.

SMILES | ELG1 DNA repair | KB-V1 cytotox | SW480 rerep | MCF10A rereplic | KB-3-1 tox
COc1ccc(CCNC(=O)C2CCN(C(=O)c3ccc(Br)cc3)CC2)cc1OC | - | - | - | - | -
CC1Cc2cc(-c3csc(NC(=O)Cc4cccs4)n3)ccc2N1S(C)(=O)=O (centres undefined) | 4.6µM | 2.6µM | - | ? | 3.3µM
O=C(NC1CCCC1)c1sc(=S)n2c1[nH]c(=O)c1ccccc12 | ? | ? | ? | ? | 12µM
CC(C)c1ccc(/C=C/C(=O)N2CCCCCC2)cc1 | ? | - | - | 23µM | -
CCN(CC)C(=O)Oc1cc(=O)n2c3c(cccc13)CCC2 | - | 16µM | - | - | -
CCN1/C(=C/c2ccc3cccc(C)c3[n+]2CC)Sc2ccccc21 | - | - | - | - | ?
O=C(Nc1ccc(OC(F)(F)F)cc1)Nc1cccnc1 | ? | - | - | - | -
COc1ccc(OCC(Cn2cnc3ccccc32)OC(C)=O)cc1 (centres undefined) | - | ? | - | - | -
COc1ccccc1C1c2c(-c3ccc(Cl)cc3)n[nH]c2C(=O)N1c1ccc(C)cc1 (centres undefined) | . | 26µM | . | . | -
O=C(Nc1ccc2nc(-c3cccs3)c(-c3cccs3)nc2c1)N1CCCC1 | . | - | . | . | -
CCSc1nnc(NC(=O)CSc2nnc(Cc3cccn3C)n2CCc2ccccc2)s1 | - | 8.2µM | - | - | -
COc1ccc(-c2csc(/C(C#N)=C\c3ccc(O)c([N+](=O)[O-])c3)n2)cc1OC | 15µM | - | - | - | -
COc1cc(OC)c2c(-c3cccc(-c4ccc(F)c(Cl)c4)c3)cc(=O)oc2c1 | ? | ? | ? | 4.6µM | ?
CCOC(=O)C1=C(c2ccccc2)OC(N)=C(C#N)C1c1cccs1 (centres undefined) | - | ? | - | - | -
CC(C)(C)OC(=O)[C@H](Cc1ccccc1)NC(=O)c1[nH]cnc1C(=O)Nc1ccccc1F | . | 20.6µM | . | . | ?
CCOC(=O)Cc1nnc(NC(=O)c2ccccc2OC)s1 | - | - | - | - | -
Brc1ccc2ncnc(NCc3ccccc3)c2c1 | 4.1µM | ? | - | ? | 12µM
COC(=O)c1[nH]c2ccc(Cl)cc2c1NC(=O)CN1CCc2cc(OC)c(OC)cc2C1 | 9.2µM | - | - | ? | -
Cc1ccc(-c2nc(Nc3cccc(C)c3)sc2CC(=O)O)cc1 | ? | - | ? | 21µM | -
COC(=O)[C@@]12C[C@@H](CC(=O)NCCc3ccccc3OC)C(=O)N(CCc3ccc(OC)c(OC)c3)C1=CCC(C)(C)C2 | . | 21µM | . | . | ?
Oc1ccccc1/C=N/NC(=S)NCCc1ccccc1 | - | ? | ? | ? | -
CC(C)OCCCNC(=O)CN1C(=O)CSc2ccc(S(=O)(=O)N3CCCCC3)cc21 | - | ? | - | - | -
O=C(CC12CC3CC(C1)CC(CC(=O)N1CCCC1)(C3)C2)N1CCCC1 | - | 14.6µM | - | - | -
NC(=S)N/N=C/c1ccc2cccc(OCc3ccccc3)c2n1 | - | - | - | ? | -
COC(=O)C[C@H](NC(=O)Cn1cnc2c(NCc3ccccc3)ncnc21)C(=O)OC | - | - | - | - | ?
SMILES | ELG1 DNA repair | KB-V1 cytotox | SW480 rerep | MCF10A rereplic | KB-3-1 tox
COc1ccc(Cl)cc1NS(=O)(=O)c1cc(-c2cc(C)no2)ccc1C | . | 3.66µM | . | . | 13µM
COc1ccc(NS(=O)(=O)c2cccc3nonc23)c(OC)c1 | - | ? | 0.517µM | - | -
CCN1CCN(C(=O)c2ccc3c(=O)n(CCc4ccccc4)c(=O)[nH]c3c2)CC1 | - | - | 29µM | ? | -
O=C(CSc1nc2ccc(NC(=O)C3CCCCC3)cc2s1)NCC1CCCO1 (centres undefined) | 13µM | ? | - | - | -
Cc1cccc(-c2nnc(SCC#N)n2-c2cccc(Cl)c2)c1 | - | ? | - | - | -
CCCC(=O)NC(c1ccc(N(C)C)cc1)c1c(O)ccc2ccccc12 (centres undefined) | - | 15µM | - | - | -
CC1(C)CC(=O)C2=C(C1)NC1=C(C(=O)c3ccccc31)C2c1ccc(O)cc1 (centres undefined) | - | - | - | - | -
CC1CCc2c(sc3ncn4c(SCC(=O)NCc5ccco5)nnc4c23)C1 (centres undefined) | - | - | - | - | -
Cc1sc(NC(=O)c2ccco2)c(C(c2cccnc2)N2CCCC2)c1C (centres undefined) | - | - | ? | 21µM | -
COc1ccc(Nc2nc(-c3ccc(OC)cc3)cs2)cc1 | ? | ? | - | - | -
O=C(c1ccc(O)c(Cl)c1)N1CCN(S(=O)(=O)c2ccccc2)CC1 | - | - | - | - | -
CCOC(=O)c1c(NC(=O)CN(CC)CC)sc2c1CCN(C(=O)OCC)C2 | ? | ? | - | - | -
Cc1cccc(COc2ccc(/C=N/NC(=O)c3nnn(-c4nonc4N)c3CN3CCCCC3)cc2)c1 | ? | ? | - | 16.4µM | -
CCC1CN(C(=O)N2CCC(C(=O)NCc3ccco3)CC2)c2cc(C)ccc2O1 (centres undefined) | - | - | - | - | -
Cc1ccc(-c2cc(C(F)F)n3ncc(C(=O)N4CCCCC4c4cccnc4)c3n2)cc1 (centres undefined) | 18µM | ? | ? | ? | -
Cc1cc(C)cc(C(=O)NCC(=O)N2CCN(C(c3ccccc3)c3ccccc3)CC2)c1 | - | 18µM | ? | 16µM | ?
COc1cc(C(=O)OCC(=O)c2cc(C)n(C)c2C)cc(OC)c1OC | ? | 5.2µM | ? | ? | ?
O=C1CC(N2CCN(Cc3ccccc3)CC2)C(=O)N1CCc1ccccc1 (centres undefined) | - | - | - | 25.9µM | -
COc1ccc(N/C=C/C(=O)c2ccc(Cl)cc2)cc1 | ? | - | - | ? | -
CS(=O)(=O)NCCSc1nnnn1-c1ccccc1 | - | - | - | - | -
COC(=O)N/N=C/c1cc(Cl)cc(Cl)c1OCc1ccc(F)cc1 | - | 23.1µM | ? | - | -
Cc1cccc(N2CCN(C(c3ccc(F)cc3)c3nnc(-c4ccccc4)o3)CC2)c1C (centres undefined) | . | ? | . | . | -
CCCCn1c(N)c(N(CCOC)C(=O)c2c(CC)noc2C)c(=O)[nH]c1=O | - | - | - | - | -
Cc1cc(N2CCN(C(=O)c3ccco3)CC2)n2nc(-c3cccc(F)c3)cc2n1 | 16µM | - | ? | 23µM | -
O=C(COc1ccc2ccccc2c1Br)N1CCCCC1 | ? | - | - | - | -
CCC(C)NC(=O)c1ccc2c(c1)N=C(C)c1cc(C)ccc1S2 (centres undefined) | . | - | . | . | 5.17µM
CC(C)NC(=S)N1CCN(S(=O)(=O)c2cccc(C(F)(F)F)c2)CC1 | - | - | - | - | -
NC(=O)c1cc([N+](=O)[O-])ccc1NCc1cnccn1 | - | - | - | - | -
COc1cccc(C2c3cc4c(cc3OC(N3CCCC3)C2C)OCO4)c1O (centres undefined) | . | 8.2µM | ? | ? | 20.6µM
C#CCOCCOCCOCCNc1nc(N2CCN(C(=O)CCCCCCCCCCNC(=O)[C@@H](CCSC)n3cc(CCO)nn3)CC2)nc(N2CCN(C(=O)CCCCCCCCCCNC(=O)[C@H]([C@@H](C)CC)n3cc(CCCCCN)nn3)CC2)n1 | ? | ? | -[9.22 µM] | ? | ?
